High-throughput results (PubChem)
IEC-6 cytotox: cytotoxicity in IEC-6 intestinal epithelial cells, primary screen, cytotoxicity control for KLF5 inhibitor project, cell-based, luminescence; IEC-6 cytotoxicity, luminescence viability; inhibition, % at 5 µM; 0.78% of 290,000 active; AID 1825, 2009; in the data active = inhibition above about 22%
Ba/F3 V617F tox: reduced viability of JAK2V617F-dependent Ba/F3 cells, primary screen, JAK2V617F inhibitor project, cell-based, Ba/F3 EpoR-JAK2V617F, luminescence; ATP luminescence; inhibition, % at 5.6 µM; 1.1% of 220,000 active; AID 1446, 2008;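 active = inhibition above the campaign mean plus 3 SD over all tested compounds, cut at about 24% in these data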;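 also: cytokine-independent growth of Ba/F3 cells driven by EpoR plus mutant JAK2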
KLF5 inhibitor: KLF5 expression inhibitors, primary screen, DLD-1 cells, luminescence; DLD-1 KLF5 promoter-luciferase reporter; inhibition, % at 5 µM; 0.23% of 290,000 active;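 active = inhibition above a per-plate limit of that plate's mean compound inhibition plus 3 SD, cut at about 60% in these data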;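 also: higher means less KLF5 promoter-driven luciferase light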
aSyn 5UTR inh: MLPCN primary screen, SNCA 5' untranslated region. alpha-synuclein 5'UTR reporter, inhibitor activity. inhibition, % (tested at 7.5 µM). 0.82% of 300,000 active. AID 1813, 2009; in the data active = inhibition above about 60%;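 also: H4 neuroglioblastoma cells stably carrying SNCA 5'UTR luciferase fusion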
APP transl inh: inhibitors of APP translation via 5'UTR reporter, primary screen, APP 5'UTR luciferase, SH-SY5Y cells. SH-SY5Y APP 5'UTR-luciferase reporter, luminescence. inhibition, % at 2 µM. 0.82% of 190,000 active;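 active = inhibition above a set limit, derived from the sample mean plus 3 SD, cut at about 45% in these data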
BaF3 parental: parental Ba/F3 cell viability inhibition, counter-screen for JAK2V617F inhibitor project, murine pro-B, CellTiter-Glo luminescence | 1.1% of 220,000 active | inhibition, % at 5.6 µM | CellTiter-Glo ATP luminescence;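 active = inhibition above a per-campaign cutoff, the mean inhibition of all tested compounds plus 3 SD, cut at about 27% in these data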
BaF3 parental 2: parental Ba/F3 cell viability inhibition, counter-screen for JAK2V617F inhibitor project, murine pro-B, CellTiter-Glo luminescence; AID 1520, 2009; 31% of 580 active; inhibition, % at 5.6 µM; shares compounds with Ba/F3 V617F tox; cells kept alive by added IL-3;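 active = cell growth inhibition above the hit limit set in the earlier mutant JAK2 cell screen, cut at about 27% in these data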
JAK2V617F conf: viability loss in Ba/F3 EpoR-JAK2V617F cells, confirmation, JAK2V617F inhibitor project, cell-based, luminescence, triplicate | CellTiter-Glo luminescence | 66% of 580 active | inhibition, % at 5.6 µM | shares compounds with Ba/F3 V617F tox;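 active = mean inhibition above the hit cutoff derived in the earlier primary screen, cut at about 25% in these data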;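 also: higher means lower luminescence from reduced cell ATP and viability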
Of the large screens only hits and unclear results are named; the others gave an inactive call (follow-up assays come after a bar, where shown). Sampled rows, rich in hits. Any-hit rate of the full collection: about 2.2%.

Cc1ccc(C)c(-n2c(=O)c(C#N)cc3c(=O)n4ccccc4nc32)c1	Ba/F3 V617F tox 60.5 | BaF3 parental 2 inactive | JAK2V617F conf inactive
COc1ccc(CCC(=O)Nc2cc(Cl)ccc2N2CCN(C)CC2)cc1	Ba/F3 V617F tox 33 | BaF3 parental 2 inactive | JAK2V617F conf inactive
CCN(CC)S(=O)(=O)c1ccc(N2CCN(C)CC2)c(NC(=O)Nc2ccc(C)cc2)c1	none (no result: Ba/F3 V617F tox, APP transl inh, BaF3 parental)
NC(=O)c1cc(Br)cc2c3c([nH]c12)CCCC3	none
CC1SCC(NC(=O)c2cccc(Cl)c2)CS1 (configuration not stated)	none (no result: APP transl inh)
Cc1cc(C)cc(NC(=O)Nc2ccc(-n3ccc(C(F)(F)F)n3)cc2)c1	none (no result: APP transl inh)
CC(Sc1nnc(-c2cccnc2)n1C)C(=O)N1CCOCC1 (configuration not stated)	none (no result: IEC-6 cytotox, Ba/F3 V617F tox, KLF5 inhibitor, APP transl inh, BaF3 parental)
Cc1[nH]c2ccccc2c(=O)c1C(=O)/C=C/c1ccccc1	Ba/F3 V617F tox 59 (no result: APP transl inh) | BaF3 parental 2 inactive | JAK2V617F conf 96
O=C(Nc1nc2ccccc2s1)C1CCN(S(=O)(=O)c2cc([N+](=O)[O-])ccc2Cl)CC1	BaF3 parental 43.4 (no result: APP transl inh)
COc1ccc(-c2cnnc(N/N=C/c3ccc(O)c(O)c3)n2)cc1	Ba/F3 V617F tox 47 | BaF3 parental 2 83 | JAK2V617F conf 100
O=C(CCCN1C(=O)/C(=C/c2ccccc2Cl)SC1=S)NNC(=O)c1cccnc1	none (no result: APP transl inh)
CCn1nnnc1SCC(=O)c1cccc(OC)c1	BaF3 parental 45
Cc1ccc(CN2CCN(C(=O)CC(C)C)CC2)cc1	none (no result: Ba/F3 V617F tox, APP transl inh, BaF3 parental)
COc1cc(C2SCC(=O)N2Cc2ccccc2)ccc1O (configuration not stated)	none (no result: Ba/F3 V617F tox, APP transl inh, BaF3 parental)
O=C(NNC(=S)Nc1ccc(Cl)c(Cl)c1)c1ccccn1	Ba/F3 V617F tox 32, aSyn 5UTR inh 68 | BaF3 parental 2 51 | JAK2V617F conf 47
O=C1C2CCCN2C(c2ccc(F)cc2)N1c1ccc(Cl)cc1 (configuration not stated)	Ba/F3 V617F tox 42.2 | BaF3 parental 2 inactive | JAK2V617F conf inactive
Cc1ccc(CC(=O)NCc2cccnc2)cc1	Ba/F3 V617F tox 58 | BaF3 parental 2 inactive | JAK2V617F conf inactive
c1ccc(Sc2cccc3ccccc23)c(CNC2=NCCN2)c1	Ba/F3 V617F tox 34.4, aSyn 5UTR inh inconclusive | BaF3 parental 2 39.3 | JAK2V617F conf 47.9
O=C(CCN1C(=O)/C(=C/c2ccccc2Cl)SC1=S)Nc1ccccc1C(=O)O	none (no result: Ba/F3 V617F tox, APP transl inh, BaF3 parental)
NC(=O)C1CCCN1S(=O)(=O)c1ccc2ccccc2c1 (configuration not stated)	none (no result: Ba/F3 V617F tox, APP transl inh, BaF3 parental)
COc1ccc(NC(=O)Nc2nnc(N3CCC(C)CC3)s2)cc1OC	none
Cc1ccc2oc(C(=O)NCC(c3ccco3)N(C)C)c(C)c2c1 (configuration not stated)	none (no result: Ba/F3 V617F tox, APP transl inh, BaF3 parental)
CCCC1O[C@@H]2CC3C4CCC5=CC(=O)C=C[C@]5(C)C4C(OC(C)=O)C[C@]3(C)[C@]2(C(=O)COC(C)=O)O1 (some centres not stated)	Ba/F3 V617F tox 25 | BaF3 parental 2 inactive | JAK2V617F conf 28
CCCc1nc2n[nH]c(N)c2c2c1CCCC2	Ba/F3 V617F tox 25 | BaF3 parental 2 inactive | JAK2V617F conf 39
CC1CCCC(NC(=O)NC(=O)CCl)C1C (configuration not stated)	Ba/F3 V617F tox 58 | BaF3 parental 2 inactive | JAK2V617F conf 83
CC1CCCCC1NC(=O)Cc1ccc(S(=O)(=O)N2CCOCC2)s1 (configuration not stated)	none (no result: IEC-6 cytotox, Ba/F3 V617F tox, KLF5 inhibitor, APP transl inh, BaF3 parental)
COC(=O)CCN(C(=O)C1C2CC3CC(C2)CC1C3)c1ccccn1 (configuration not stated)	Ba/F3 V617F tox 49 | BaF3 parental 2 inactive | JAK2V617F conf inactive
Fc1ccc(F)c(CNc2ncnc3cc(Cl)ccc23)c1	none (no result: Ba/F3 V617F tox, APP transl inh, BaF3 parental)
Cc1nnc(SCC(=O)NC2CCCCC2C)s1 (configuration not stated)	none
Cc1csc(NC(=O)c2cc3c(C)nn(Cc4ccccc4Cl)c3s2)n1	Ba/F3 V617F tox 35.9 | BaF3 parental 2 inactive | JAK2V617F conf 27.5
Cc1cc(NC(=O)COC(=O)CNC(=O)c2cccs2)c([N+](=O)[O-])cc1C	none (no result: IEC-6 cytotox, Ba/F3 V617F tox, KLF5 inhibitor, APP transl inh, BaF3 parental)
O=C(Nc1nc2ccccc2s1)c1ccccc1[N+](=O)[O-]	none (no result: Ba/F3 V617F tox, APP transl inh, BaF3 parental)
COC(=O)c1ccccc1C(=O)N(c1ccccc1)c1ccccc1	none (no result: IEC-6 cytotox, Ba/F3 V617F tox, KLF5 inhibitor, APP transl inh, BaF3 parental)
COc1ccc(OCc2cccc(C(=O)NN)c2)cc1	aSyn 5UTR inh 67.4
O=C(NCCN1CCCCC1)Nc1ccc(F)cc1F	none (no result: Ba/F3 V617F tox, APP transl inh, BaF3 parental)
c1ccc(-c2nc(-c3ccccn3)no2)cc1	Ba/F3 V617F tox 25 | BaF3 parental 2 29 | JAK2V617F conf inactive
COc1ccc(/C=C2\Cc3ccccc3C2=O)cc1OC	none (no result: APP transl inh)
Cc1ccc2nc(Cl)nc(-c3ccccc3)c2c1	none
CCc1nn(C(C)C(=O)N2CC(C)CC(C)C2)c(=O)c2cc3occc3n12 (configuration not stated)	none (no result: Ba/F3 V617F tox, APP transl inh, BaF3 parental)
COc1ccccc1N1CCc2c(C)nc3c(OC)cccc3c21	Ba/F3 V617F tox 45 (no result: APP transl inh) | BaF3 parental 2 inactive | JAK2V617F conf 50
CCCNC(=O)c1nnsc1S(=O)c1ccc(Cl)cc1 (configuration not stated)	Ba/F3 V617F tox 54.8, APP transl inh 94.5 | BaF3 parental 2 41.6 | JAK2V617F conf 99.1
CCc1ccc(/C=N/NC(=O)c2cc(C3CC3)nc3ccc(Br)cc23)s1	APP transl inh 72
O=C1C=C(c2ccccc2)C[C@H](c2cccs2)[C@H]1n1nnc([N+](=O)[O-])n1	aSyn 5UTR inh 88.3
CCCC(=O)N(C1CC(C)C(C#N)(C#N)C1(C#N)C#N)N(C)C (configuration not stated)	Ba/F3 V617F tox 46 (no result: APP transl inh) | BaF3 parental 2 inactive | JAK2V617F conf 62
CCN(CC)CCNC(=O)C1CCN(S(=O)(=O)c2c(C)noc2/C=C/c2ccccc2F)CC1	none (no result: Ba/F3 V617F tox, APP transl inh, BaF3 parental)
Cc1c(C(=O)OCC(C)C)[nH]c2c1C(=O)CC(c1cccs1)C2 (configuration not stated)	Ba/F3 V617F tox 24, APP transl inh 59 | BaF3 parental 2 59 | JAK2V617F conf 88
Cn1cnc([N+](=O)[O-])c1Sc1nc2ccccc2[nH]1	Ba/F3 V617F tox 34.1 (no result: APP transl inh) | BaF3 parental 2 inactive | JAK2V617F conf 43.5
Cc1c(Cc2ccccc2)c(=O)oc2c(O)c(O)ccc12	Ba/F3 V617F tox 44 | BaF3 parental 2 inactive | JAK2V617F conf 64
Cc1nc([N+](=O)[O-])c(Br)n1CC(=O)c1ccc2ccccc2c1	Ba/F3 V617F tox 43.5 | BaF3 parental 2 inactive | JAK2V617F conf 76.5
O=C1/C(=C/c2ccccc2)CCCc2ccccc21	none
Cc1ccc(C)c(S(=O)(=O)N2CCN(C(=O)CSc3ccccc3F)CC2)c1	none (no result: Ba/F3 V617F tox, APP transl inh, BaF3 parental)
COc1cccc(C(=O)NCC(c2ccc3c(c2)OCO3)N2CCN(c3ccc(F)cc3)CC2)c1 (configuration not stated)	none (no result: IEC-6 cytotox, Ba/F3 V617F tox, KLF5 inhibitor, APP transl inh, BaF3 parental)
